These results are taken from PubChem BioAssay (NCI).

SMILES strings stand for the structures. This is part of a sample that, as a whole, favours compounds with a hit. Of some 83,000 tested, about 20% had one in any assay.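 Assay: single dose, 48 h. Readout: percent growth (0 = no net growth; negative = cell death). Active: <10.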 Values without a mark were called inactive. Activity calls are given as the source filed them.

Holding throughout (experiment): NCI-60 one-dose screen, 48 h (100 = growth as untreated, 0 = no growth, -100 = all killed)
What all share (conditions): 10 µM unless noted

Assay [1] deals with HCT-15 colon.
The test system of assay [2] is HT29 colon.
In assay [3] the test system is SNB-75 CNS.
In assay [4] the test system is SNB-19 CNS.
The test system of assay [5] is U251 CNS.
Assay [6] has as its system PC-3 prostate.
Assay [7] relates to SK-MEL-5 melanoma.
The subject of assay [8] is UACC-62 melanoma.
The subject of assay [9] is LOX IMVI melanoma.
The test system of assay [10] is SK-MEL-28 melanoma.

In the case of `CCOC(=O)c1ccc(-c2ccc3cc(OC)ccc3c2)nc1C`, the growth in assay [1] is 99.2%; in assay [2], 80.2%; in assay [3], 110%; in assay [4], 99.6%; in assay [5] it was 104%; in assay [6], 100%. Further, the growth in assay [7] is 107%; in assay [8], 85.2%; in assay [9] it was 105%; in assay [10], 91.5%.

`COc1ccc(/C=N/NC(=O)Cn2c(-c3ccc(S(C)(=O)=O)cc3)nc3cc(Cl)ccc32)cc1`: the growth was 17.5% in [1]; 3.57% (active) in assay [2]; 26.5% in assay [3]; 21.6% in assay [4]; 10.4% in assay [5]; 18.4% in assay [6]. Further, the growth is 12.7% in [7], 26.1% in assay [8], 30.8% in [9] and 52.7% in assay [10].

As for `CN1CCC(=C2c3ccccc3C=Cc3ccccc32)CC1`, the growth in assay [1] was 73.7%; in assay [2], 61.9%; in assay [3] it was 47.8%; in assay [4], 91.7%; in assay [5] it was 59.8%; in assay [6] it was 64.9%. For the same compound, the growth in assay [7] was 68.6%; in assay [8], 82.5%; in [9], 72.1%; in assay [10], 85.9%.

Regarding `COc1cc(CNC(=O)/C=C/C=C/c2ccc3c(c2)OCO3)ccc1OCc1cn(-c2ccc(Cl)c(Cl)c2)nn1`, the growth in [1] is -49.9% (active); in assay [2], 5.61% (active); in assay [3] it was -36.8% (active); in assay [4], 20.5%; in [5] it was -57.5% (active); in [6], -11% (active). Besides, the growth in assay [7] is -41.1% (active); in assay [8], -46.7% (active); in [9] it was 11.6%; in assay [10] it was 6.52% (active).

In the case of `O=C1Nc2ccccc2SC1c1ccccc1Cl` (centres undefined), the growth in assay [1] was 110%; in assay [2], 46%; in assay [3], 34.5%; in assay [4], 111%; in [5], 112%; in assay [6], 92.8%. Also, the growth was 106% in assay [7], 101% in [8], 107% in [9] and 104% in assay [10].

Consider `NS(=O)(=O)c1cn(-c2ncnc3nc[nH]c23)ccc1=O`, for which the growth in [1] was 94%; in assay [2], 101%; in [3] it was 75.4%; in assay [4], 97.2%; in [5] it was 102%; in [6] it was 96.1%. Moreover, the growth was 97.6% in assay [7], 89.7% in [8], 99.9% in assay [9] and 105% in assay [10].

Consider `Clc1ccc(-c2nnc(Cn3ccnc3)o2)cc1`, for which the growth was 94.2% in assay [1]; 102% in assay [2]; 91.8% in [3]; 95.5% in assay [4]; 106% in [5]; 97.2% in assay [6]. The growth in assay [7] was 112%; in assay [8], 90.2%; in assay [9] it was 112%; in [10], 106%.

For the compound `O=C(NCc1cn(Cc2cccc(Oc3ccccc3)c2)nn1)c1cccnc1NCc1ccc(Cl)cc1`, the growth is 21.7% in assay [1]; 9.24% (active) in [2]; 11% in [3]; 41.3% in assay [4]; 21.2% in assay [5]; 10% in [6]. Also, the growth is 11.3% in [7], 27.8% in assay [8], 39.4% in assay [9] and 29.5% in assay [10].

With `CCNCCNc1cc(-c2ccc(C(=O)OC)cc2)c(C#N)c2nc3ccccc3n12`, the growth in assay [1] was 45.8%; in assay [2] it was 4.67% (active); in assay [3] it was -38.2% (active); in [4], 41.8%; in assay [5] it was -29% (active); in [6], 54.1%. For the same compound, the growth is 71.6% in [7], -17.7% (active) in [8], -53.4% (active) in [9] and 17% in assay [10].

Regarding `C=CCN1C(=O)[C@]2(SC1=S)[C@H](c1cccc(Cl)c1)CN(C)[C@]21C(=O)NC2C=CC(Cl)=C[C@H]21` (some centres undefined), the growth in assay [1] is 27%; in assay [2] it was 27.9%; in assay [3] it was 44.4%; in [4] it was 59.9%; in [5], 67.8%; in assay [6] it was 7.5% (active). The growth in assay [7] was 42%; in assay [8], 36.1%; in assay [9], 13.3%; in assay [10] it was 64.1%.

For the compound `COc1ccc(/C=C2\C=C(c3ccccc3)N(CCc3ccccc3)C2=O)cc1OC`, the growth was 60.9% in [1]; 38.6% in assay [2]; -7.78% (active) in [3]; 43.3% in assay [4]; 15.9% in assay [5]; 54.4% in assay [6]. The growth in [7] was 38.5%; in assay [8], 54.5%; in [9], 2.28% (active); in assay [10], 76.7%.

Regarding `CN(C)c1ccc(/C=C2\C=C(c3ccccc3)N(CCc3ccccc3)C2=O)cc1`, the growth in [1] is 83.2%; in [2], 77.8%; in [3], -29.1% (active); in [4], 46.6%; in assay [5] it was 33.2%; in assay [6] it was 52.3%. In addition, the growth in assay [7] was 82.7%; in [8], 67.3%; in assay [9] it was 48.9%; in assay [10] it was 89.8%.

As for `CN1CCN(c2ccc(Nc3ncc(Cl)c(NC[C@@H]4CCCO4)n3)cc2)CC1`, the growth is 24.3% in assay [1]; 16% in [2]; 6.49% (active) in assay [3]; 53.9% in [4]; 32.5% in assay [5]; 30.7% in [6]. Further, the growth is 31% in assay [7], 38.5% in assay [8], 8.91% (active) in assay [9] and 50.9% in assay [10].

Take `O=c1[nH]c(NCc2nnnn2-c2ccc(Br)cc2)nc2sc3c(c12)CCCC3`: the growth in assay [1] was 98%; in assay [2] it was 95.5%; in assay [3] it was 93.2%; in [4], 96.1%; in [5], 83.8%; in [6], 84.4%. Besides, the growth in assay [7] is 99.5%; in [8] it was 87.1%; in [9], 95.8%; in assay [10], 112%.

Regarding `Cn1cc(Nc2nccc(-c3ccc(N4CCCC4)c(C#N)c3)n2)cn1`, the growth in assay [1] was 21.3%; in assay [2], 20.3%; in assay [3] it was 24.5%; in [4], 62.3%; in assay [5], 35.8%; in assay [6], 43%. The growth in [7] was 38.8%; in assay [8], 28.8%; in assay [9], 32.6%; in assay [10] it was 64%.

Take `CNC1(C#N)CCN(Cc2ccccc2)CC1`: the growth in assay [1] was 104%; in assay [2], 102%; in assay [3], 81.5%; in assay [4], 99.8%; in [5], 108%; in assay [6], 97.6%. Also, the growth is 116% in [7], 92.5% in assay [8], 102% in assay [9] and 136% in assay [10].

For `CC[C@@H](C[C@H](CCO)c1ccccc1)c1cc2ccccc2o1`, the growth was 95.3% in [1]; 82.7% in [2]; 79.9% in assay [3]; 97.4% in assay [4]; 90.9% in [5]; 78.8% in assay [6]. Moreover, the growth is 106% in assay [7], 88.4% in [8], 101% in assay [9] and 102% in assay [10].

As for `Clc1ccc(/C=N\N=c2\scc(-c3ccc(Cl)cc3)n2/N=C/c2ccc(Cl)cc2)cc1`, the growth was 111% in [1]; 76.5% in [2]; 91.6% in assay [3]; 90% in assay [4]; 97.6% in assay [5]; 102% in assay [6]. Further, the growth in assay [7] is 106%; in assay [8] it was 98.7%; in assay [9], 109%; in assay [10], 106%.

`O=C(NCCN1CCC(O)CC1)c1cc2c(o1)C(=O)c1ccccc1C2=O`: the growth is -80.8% (active) in [1]; -5.34% (active) in assay [2]; -98.5% (active) in assay [3]; -98.1% (active) in assay [4]; -88.1% (active) in [5]; -28.4% (active) in assay [6]. For the same compound, the growth in [7] is -99.2% (active); in assay [8] it was -89.4% (active); in assay [9], -89.3% (active); in assay [10], -74.3% (active).

As to `CCOC(=O)c1c(C)[nH]c(C(=O)CCC(=O)OC)c1C`, the growth is 92.4% in assay [1]; 86.7% in assay [2]; 106% in assay [3]; 106% in assay [4]; 99.9% in assay [5]; 81.2% in [6]. In addition, the growth in assay [7] is 106%; in assay [8], 101%; in assay [9], 103%; in [10] it was 111%.

As to `CC[C@]1(O)C[C@H]2CN(CCc3c([nH]c4ccccc34)[C@@](C(=O)OC)(c3cc4c(cc3OC)N(C=O)[C@H]3[C@@](O)(C(=O)OC)[C@H](OC(C)=O)[C@]5(CC)C=CCN6CC[C@]43[C@@H]65)C2)C1`, the growth was 10.9% in [1]; -3.03% (active) in assay [2]; 15.7% in assay [3]; 10.1% in assay [4]; 24.2% in [5]; 18.3% in assay [6]. Further, the growth in assay [7] is -73.5% (active); in assay [8] it was 23.9%; in assay [9], 28.8%.

Turning to `Fc1ccc(Nc2nc3nonc3nc2Nc2ccc(F)cc2)cc1`, the growth was 6.25% (active) in [1]; 2.83% (active) in assay [2]; -12.9% (active) in [3]; 23% in [4]; -6.58% (active) in assay [5]; 1.43% (active) in [6]. For the same compound, the growth is -46.4% (active) in assay [7], 3.98% (active) in assay [8], 2.74% (active) in assay [9] and 4.39% (active) in [10].

On to `CN(C)CCCCNc1ccc(NCCCCN(C)C)c2c1C(=O)c1c(O)ccc(O)c1C2=O`, for which the growth in assay [1] was -66.4% (active); in [2] it was -52.3% (active); in [3], 79.5%; in [4], 2.06% (active); in assay [5], -85.6% (active); in assay [6] it was -76.9% (active). Moreover, the growth was 89.4% in [7], 104% in [8], -79% (active) in assay [9] and 112% in assay [10].

Take `Cc1ccc2c(n1)C(=O)C(Oc1ccc(F)cc1)=CC2=O`: the growth is 81.8% in assay [1]; 108% in [2]; 83% in assay [3]; 110% in assay [4]; 95.3% in assay [5]; 98.9% in [6]. Besides, the growth in assay [7] was 91.4%; in [8], 99.7%; in assay [9] it was 88.5%; in assay [10] it was 113%.

For the compound `O=C(C[C@@]1(O)C(=O)Nc2c(Cl)ccc(Cl)c21)c1ccc(C2CC2)cc1`, the growth is 19.1% in assay [1]; 12.4% in assay [2]; -29.9% (active) in assay [3]; 36.8% in [4]; 31.3% in assay [5]; 31.4% in [6]. Also, the growth in [7] was 38.8%; in assay [8] it was 42.1%; in [9], 38.1%; in [10], 52.6%.

For `COc1ccccc1NC(=O)Nc1ccc(-c2nc3ccccc3o2)cc1`, the growth was 96.9% in [1]; 132% in assay [2]; 109% in assay [3]; 94.8% in [4]; 93.6% in [5]; 95.6% in assay [6]. For the same compound, the growth in assay [7] is 92.6%; in [8] it was 98.7%; in assay [9], 97.9%; in [10], 111%.

As for `CCCCCCCC/C=C\CCCCCCCC(=O)Oc1cccc2cccnc12`, the growth was 81.8% in assay [1]; 137% in assay [2]; 149% in assay [3]; 103% in [4]; 91% in assay [5]; 114% in assay [6]. Further, the growth in [7] was 102%; in [8] it was 99.8%; in [9], 79.8%; in assay [10], 176%.
